Inconclusive results are not listed. Entries that show only a call come without a potency. The source made the active and inactive calls. Calls come from the whole dose curve; as a rule, active = well fitted cell-killing curve with a large enough effect in the repeat runs; inconclusive = weak or mixed curves, or effect the other way; inactive = flat fitted curve, though single readings scatter.
Potency is the fitted concentration of half-maximal effect.

This assay in a line: cAMP Responsive Elements (CRE) small molecule antagonists, cell-based qHTS assay: qHTS cell viability counter screen (AID 2060913). Note: nearly all actives have a fitted effect of over 40% in size. The following applies: CRE-bla HEK293T viability, CellTiter-Glo luminescence, 5 h; series mostly up to 92.4 µM. The source says:
U.S. Tox21 Program National Center for Advancing Translational Sciences [NCATS] Division of Preclinical Innovation [DPI] U.S. Environmental Protection Agency [EPA] National Institutes of Environmental Health Sciences [NIEHS] National Toxicology Program [NTP] U.S. Food and Drug Administration [FDA] Tox21 Assay Overview: CREB (cyclic-AMP Responsive Element Binding Protein) is a cellular transcription factor. It binds to certain DNA sequences called cAMP Responsive Elements (CRE) and regulates the transcription of the genes. […] This cell line can be used to find agonists/antagonists of the cyclic AMP signaling pathway. The activation of the report gene under culture conditions can be detected by fluorescence intensity. This cell line has been used to screen the Tox21 10K compound library to identify agonists that induce oxidative stress. The cytotoxicity of the Tox21 compound library against the CRE-bla cell line was tested in parallel by measuring the cell viability using CellTiter-Glo assay (Promega, Madison, WI) in the same wells.
Tox21 Assay Protocol Summary: CRE-bla Hek 293T cells were suspended in assay medium (DMEM containing 10% dialyzed FBS, 0.1 mM NEAA, 1 mM sodium pyruvate and 25 mM HEPES) and dispensed at 2,000 cells/4 uL /well into 1536-well black wall/clear bottom plates using a Multidrop Combi (ThermoFisher Scientific, Waltham, MA) dispenser. After the assay plates were incubated at 37 C/5% CO2 for 18 hrs, 23 nL of compounds dissolved in DMSO, positive controls or DMSO only was transferred to the assay plate by a pintool workstation (Kalypsys, San Diego, CA), followed by addition of 1 uL of 1.25uM NKH477 (0.25 uM as final concentration) in assay medium using a Flying Reagent Dispenser (Aurora Discovery, San Diego, CA). The plates were incubated at 37 C and 5% CO2 for 3 hrs. Then 1 uL of LiveBLAzer B/G FRET substrate (Invitrogen, Carlsbad, CA) was added to each well using Bioraptr Flying Reagent Dispenser (FRD, Aurora Discovery, San Diego, CA). The plates were incubated at room temperature for 2 h, then fluorescence intensities were measured using an Envision plate reader (PerkinElmer, Shelton, CT) at Excitation 405nm, Emission 460nm and 530nm. The % activity was determined from the ratio of 460nm/530nm. For cell viability readout that measures cytotoxicity, 4 uL /well of CellTiter-Glo reagent was added into the assay plates using Bioraptr FRD. After 30 min incubation at room temperature, the luminescence intensity in the assay plates was measured using a ViewLux (PerkinElmer, Shelton, CT) plate reader.
For orientation: In qHTS, concentration-response curves come from the screen itself.
Regarding `NC(N)=NC(=O)c1nc(Cl)c(N)nc1N`, the Potency entry was “inactive”.
On to `O=C(O)CCn1c2c(c3ccccc31)C[C@H](NS(=O)(=O)c1ccc(F)cc1)CC2`, for which the Potency entry is “inactive”.
The entry for `CO[C@@H]1[C@@H](O[C@@H]2O[C@H](C)[C@@H](O[C@H]3C[C@@](C)(O)[C@@H](O)[C@H](C)O3)[C@H](N(C)C)[C@H]2O)[C@@H](CC=O)C[C@@H](C)[C@@H](O[C@@H]2CC[C@H](N(C)C)[C@@H](C)O2)/C=C/C=C/C[C@@H](C)OC(=O)C[C@H]1OC(C)=O` is “inactive”; for `O=S(=O)(O)CCN1CCN(CCO)CC1` it is “inactive”; for `C=CC(=O)OCCOC(=O)CCC(=O)O` it is “inactive”.
In the case of `CO/N=C(/C(=O)N[C@@H]1C(=O)N2C(C(=O)O)=C(Cn3nnc(C)n3)CS[C@H]12)c1csc(N)n1` it was “inactive”; in that of `C=C(C)c1cccc(C(=C)C)c1`, “inactive”.
The entry for `CN=C(NC#N)Nc1ccc(C2=NNC(=O)CC2C)cc1` (stereo not given) is “inactive”; for `OCCN1CCN(CCCN2c3ccccc3C=Cc3ccccc32)CC1` it is “inactive”.
On to `CC(=O)O[C@H]1C[C@@H]2CC[C@@H]3[C@H](CC[C@@]4(C)[C@H]3C[C@H]([N+]3(C)CCCCC3)[C@@H]4OC(C)=O)[C@@]2(C)C[C@@H]1N1CCCCC1`, for which the Potency result is “inactive”.
For `CCOC(=O)CC(=O)C(=O)OCC`, the Potency entry was “inactive”.
In the case of `Cc1cc(Cl)c(C)cc1Cl` it was “inactive”; in that of `C=CC(=O)N1CCOCC1`, “inactive”; in that of `OCC(O)c1ccccc1` (stereo not given), “inactive”.
In the case of `CCCCCCCCCCCCCCC(=O)O`, the Potency entry is “inactive”.
The entry for `CCCCN(CCCC)C(=O)N(CCCC)CCCC` is “inactive”.
The entry for `CC(C)(O)CCc1ccccc1` is “inactive”; for `O=c1c(O)c(-c2ccc(O)c(O)c2)oc2cc(O)cc(O)c12` it is “inactive”.
The entry for `CCCCCCCCCCOC(C)=O` is “inactive”; for `C=CC(=O)OCCCCCCOC(=O)C=C` it is “inactive”.
For `O=C1CCCCCCCCCCCCCCO1`, the Potency result was “inactive”.
As to `CCO[Si](CCC1CCC2OC2C1)(OCC)OCC` (stereo not given), the Potency result was “inactive”.
The entry for `C/C=C/C(=O)N(CC)c1ccccc1C` is “inactive”; for `CCCCC(=O)O` it is “inactive”; for `CCCCOC(=O)c1ccccc1C(=O)OCC(CC)CCCC` (stereo not given) it is “inactive”.
Take `CSc1ccc(Cl)cc1`: the Potency entry was “inactive”.
`COc1ccc(OC)c(C(O)CNC(=O)CN)c1` (stereo not given): the Potency entry is “inactive”.
In the case of `COP(=O)(OC)OC(c1ccc(Cl)cc1)P(=O)(OC)OC` (stereo not given) it was “inactive”; in that of `Cc1cc(CCCOc2c(C)cc(-c3noc(C(F)(F)F)n3)cc2C)on1`, “inactive”.
The entry for `COc1ccnc(CS(=O)c2nc3ccc(OC(F)F)cc3[nH]2)c1OC` (stereo not given) is “inactive”.
Consider `O=C(Nc1ccccc1SSc1ccccc1NC(=O)c1ccccc1)c1ccccc1`, for which the Potency result was “inactive”.
Turning to `CC(C)(C)OC=O`, the Potency entry was “inactive”.
Take `CCCCCCc1ccc(-c2ccc(C#N)cc2)cc1`: the Potency result is “inactive”.
In the case of `O=C1c2ccccc2C(=O)N1CCl` it was “inactive”; in that of `C[N+]12CCC(CC1)C(OC(=O)C(O)(c1ccccc1)c1ccccc1)C2` (stereo not given), “inactive”; in that of `CC(C)=CCC/C(C)=C/C=O`, “inactive”.
The entry for `Cc1ccc2ccccc2c1[N+](=O)[O-]` is “inactive”; for `CCCCCCCCCCCCN(CCO)CCO` it is 60.9 µM (active); for `CC/C=C/CCCCCCCCCCOC(C)=O` it is “inactive”.
In the case of `NCCS` it was “inactive”.
